# Experimental data taken from publication PMC7862700, “An all-to-all approach to the identification of sequence-specific readers for epigenetic DNA modifications on cytosine”.
# How the values were obtained:
# Experiment in all cases: DAPPL (digital affinity profiling via proximity ligation, sequencing); 10 mM Tris-HCl pH 7.5, 50 mM NaCl, 1 mM DTT, 4% glycerol, room temperature, 30 min; GST-TFs on glutathione beads, 16-mer random dsDNA library, 0.1% formaldehyde crosslink after washing; high values mean tight binding
# [1] = biological target: T1, FEV (Homo sapiens, UniProt Q99581 1-238); details: protein: recombinant; tags: N-terminal GST; dsDNA, one strand shown
# T1 sequence: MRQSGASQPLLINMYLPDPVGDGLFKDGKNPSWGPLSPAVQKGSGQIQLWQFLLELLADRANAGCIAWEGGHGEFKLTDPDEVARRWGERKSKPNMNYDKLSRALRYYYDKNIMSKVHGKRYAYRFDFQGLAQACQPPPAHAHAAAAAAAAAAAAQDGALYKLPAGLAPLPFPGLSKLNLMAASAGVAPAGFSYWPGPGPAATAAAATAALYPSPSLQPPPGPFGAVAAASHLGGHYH
# Outline: (§1)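 Binding signal is each hexamer's read frequency for a factor divided by its frequency in the tag-only sample. The factors were GST-fused human transcription factors from yeast, captured on glutathione beads, DNA-barcoded and pooled with that sample. Pools were incubated with 200 nmole of a random double-stranded 16-mer DNA library in Tris/NaCl/DTT/glycerol buffer at room temperature for 30 min, then washed, crosslinked with 0.1% formaldehyde, proximity-ligated with BsaI/T4 ligase (1 h, 37 °C), PCR-amplified and sequenced on an Illumina NextSeq500.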
# [2] = biological target: ETV5 (Homo sapiens, UniProt P41161 1-510); details: protein: recombinant; tags: N-terminal GST; dsDNA, one strand shown
# ETV5, sequence (P41161 whole entry): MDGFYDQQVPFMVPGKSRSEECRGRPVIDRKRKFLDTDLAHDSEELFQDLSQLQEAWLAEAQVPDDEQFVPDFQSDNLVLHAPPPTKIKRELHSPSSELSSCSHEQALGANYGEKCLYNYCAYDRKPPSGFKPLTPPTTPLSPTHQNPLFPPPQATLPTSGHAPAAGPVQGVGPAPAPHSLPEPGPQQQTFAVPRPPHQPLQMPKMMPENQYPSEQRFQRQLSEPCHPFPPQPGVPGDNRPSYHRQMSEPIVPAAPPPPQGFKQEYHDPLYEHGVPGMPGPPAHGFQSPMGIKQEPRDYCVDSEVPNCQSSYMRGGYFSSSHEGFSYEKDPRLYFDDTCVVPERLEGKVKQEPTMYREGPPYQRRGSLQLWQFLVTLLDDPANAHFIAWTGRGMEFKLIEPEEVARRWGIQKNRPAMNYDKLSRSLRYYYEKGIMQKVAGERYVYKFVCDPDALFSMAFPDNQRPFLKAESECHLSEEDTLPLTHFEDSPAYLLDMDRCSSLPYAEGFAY
# Outline: as §1
# [3] = biological target: HSF1 (Homo sapiens, UniProt Q00613 1-529); details: protein: recombinant; tags: N-terminal GST; chain copies: 3; dsDNA, one strand shown
# HSF1, sequence (Q00613 whole entry): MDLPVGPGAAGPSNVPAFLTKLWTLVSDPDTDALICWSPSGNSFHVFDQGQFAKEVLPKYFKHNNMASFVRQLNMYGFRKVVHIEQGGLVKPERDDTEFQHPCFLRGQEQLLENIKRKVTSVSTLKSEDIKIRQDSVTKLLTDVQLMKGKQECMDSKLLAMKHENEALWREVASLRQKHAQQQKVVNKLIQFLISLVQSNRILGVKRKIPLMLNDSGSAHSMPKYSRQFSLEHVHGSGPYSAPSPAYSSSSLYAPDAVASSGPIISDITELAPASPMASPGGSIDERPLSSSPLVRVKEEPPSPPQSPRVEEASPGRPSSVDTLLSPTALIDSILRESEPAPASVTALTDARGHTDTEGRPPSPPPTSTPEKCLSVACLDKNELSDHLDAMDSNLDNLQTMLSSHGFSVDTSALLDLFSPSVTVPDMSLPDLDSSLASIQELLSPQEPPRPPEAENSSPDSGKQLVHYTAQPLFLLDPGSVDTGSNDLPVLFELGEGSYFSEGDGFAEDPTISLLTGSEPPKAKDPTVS
# Outline: as §1
# [4] = biological target: T2, SPIC (Homo sapiens, UniProt Q8N5J4 1-248); details: protein: recombinant; tags: N-terminal GST; dsDNA, one strand shown
# T2 sequence: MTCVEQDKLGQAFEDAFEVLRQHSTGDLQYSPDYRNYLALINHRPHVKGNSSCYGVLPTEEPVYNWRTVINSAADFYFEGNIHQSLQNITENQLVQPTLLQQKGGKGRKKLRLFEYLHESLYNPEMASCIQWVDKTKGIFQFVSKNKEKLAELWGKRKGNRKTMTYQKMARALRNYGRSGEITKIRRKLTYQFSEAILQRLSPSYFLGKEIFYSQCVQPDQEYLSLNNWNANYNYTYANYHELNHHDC
# Outline: as §1
# [5] = biological target: ELF4 (Homo sapiens, UniProt Q99607 1-663); details: protein: recombinant; tags: N-terminal GST; dsDNA, one strand shown
# ELF4, sequence (Q99607 whole entry): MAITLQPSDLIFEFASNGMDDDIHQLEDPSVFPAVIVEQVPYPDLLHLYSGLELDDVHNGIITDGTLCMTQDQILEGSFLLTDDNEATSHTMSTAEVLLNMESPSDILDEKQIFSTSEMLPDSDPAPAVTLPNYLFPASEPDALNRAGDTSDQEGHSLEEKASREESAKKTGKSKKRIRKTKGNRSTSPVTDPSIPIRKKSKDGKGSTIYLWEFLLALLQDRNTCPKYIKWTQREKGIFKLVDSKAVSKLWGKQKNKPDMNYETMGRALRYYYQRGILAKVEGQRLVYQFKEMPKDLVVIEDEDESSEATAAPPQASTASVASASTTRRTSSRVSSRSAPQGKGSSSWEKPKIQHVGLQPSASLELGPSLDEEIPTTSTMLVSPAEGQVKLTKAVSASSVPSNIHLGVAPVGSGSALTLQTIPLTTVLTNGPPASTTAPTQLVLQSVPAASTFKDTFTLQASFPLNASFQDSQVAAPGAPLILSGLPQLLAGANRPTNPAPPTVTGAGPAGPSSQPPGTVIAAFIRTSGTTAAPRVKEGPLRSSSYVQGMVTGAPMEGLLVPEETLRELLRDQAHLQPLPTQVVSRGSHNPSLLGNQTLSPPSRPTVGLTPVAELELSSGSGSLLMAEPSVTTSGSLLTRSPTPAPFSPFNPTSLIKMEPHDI
# Outline: as §1
# [6] = biological target: T3, ELK4 (Homo sapiens, UniProt P28324-2 1-405); details: protein: recombinant; tags: N-terminal GST; dsDNA, one strand shown
# T3 sequence: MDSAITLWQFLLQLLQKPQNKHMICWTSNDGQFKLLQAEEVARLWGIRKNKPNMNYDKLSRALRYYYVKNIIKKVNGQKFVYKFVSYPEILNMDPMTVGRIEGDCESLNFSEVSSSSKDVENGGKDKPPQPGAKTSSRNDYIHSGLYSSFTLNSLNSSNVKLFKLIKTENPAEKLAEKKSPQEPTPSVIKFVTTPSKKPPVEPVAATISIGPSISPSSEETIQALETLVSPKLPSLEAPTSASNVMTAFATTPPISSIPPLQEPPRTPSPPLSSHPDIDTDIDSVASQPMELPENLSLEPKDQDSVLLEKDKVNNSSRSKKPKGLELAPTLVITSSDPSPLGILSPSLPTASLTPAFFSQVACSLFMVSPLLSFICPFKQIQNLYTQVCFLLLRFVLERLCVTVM
# Outline: as §1
# [7] = biological target: T4, ETV2 (Homo sapiens, UniProt O00321 1-342); details: protein: recombinant; tags: N-terminal GST; dsDNA, one strand shown
# T4 sequence: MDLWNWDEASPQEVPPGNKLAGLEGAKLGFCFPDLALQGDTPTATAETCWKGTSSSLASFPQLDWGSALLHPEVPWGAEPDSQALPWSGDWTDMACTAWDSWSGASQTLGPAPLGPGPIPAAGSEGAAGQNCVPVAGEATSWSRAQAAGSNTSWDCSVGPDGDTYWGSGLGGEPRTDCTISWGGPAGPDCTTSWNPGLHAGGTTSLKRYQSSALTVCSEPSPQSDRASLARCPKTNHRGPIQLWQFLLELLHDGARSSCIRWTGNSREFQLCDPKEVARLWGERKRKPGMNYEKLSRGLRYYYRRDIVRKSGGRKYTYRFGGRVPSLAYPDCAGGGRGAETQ
# Outline: as §1
# [8] = biological target: T5, ELF3 (Homo sapiens, UniProt P78545 1-371); details: protein: recombinant; tags: N-terminal GST; dsDNA, one strand shown
# T5 sequence: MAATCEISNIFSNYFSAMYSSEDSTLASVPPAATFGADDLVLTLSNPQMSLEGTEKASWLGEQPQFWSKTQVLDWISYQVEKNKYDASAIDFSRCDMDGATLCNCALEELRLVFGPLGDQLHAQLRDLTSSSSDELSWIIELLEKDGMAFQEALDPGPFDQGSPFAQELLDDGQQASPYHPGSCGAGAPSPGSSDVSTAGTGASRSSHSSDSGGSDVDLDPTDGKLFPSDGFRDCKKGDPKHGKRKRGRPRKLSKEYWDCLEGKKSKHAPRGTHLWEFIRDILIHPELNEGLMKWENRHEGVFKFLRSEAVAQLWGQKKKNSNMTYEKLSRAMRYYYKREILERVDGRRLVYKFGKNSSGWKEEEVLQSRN
# Outline: as §1
# [9] = biological target: CRX (Homo sapiens, UniProt O43186 1-299); details: protein: recombinant; tags: N-terminal GST; dsDNA, one strand shown
# CRX, sequence (O43186 whole entry): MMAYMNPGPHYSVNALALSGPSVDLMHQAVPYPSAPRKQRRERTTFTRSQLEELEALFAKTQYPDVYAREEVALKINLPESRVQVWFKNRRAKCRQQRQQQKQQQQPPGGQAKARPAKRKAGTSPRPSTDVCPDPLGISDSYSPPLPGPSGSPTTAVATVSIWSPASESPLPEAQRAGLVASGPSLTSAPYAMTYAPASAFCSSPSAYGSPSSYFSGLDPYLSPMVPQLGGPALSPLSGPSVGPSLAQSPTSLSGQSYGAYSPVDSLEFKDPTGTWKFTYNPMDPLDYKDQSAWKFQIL
# Outline: as §1
sequence,measurement,setting,value
AAGCCT,binding signal,[1],"1.2 fold enrichment (6-mer frequency, TF over GST control)"
same,binding signal,[2],"1.21 fold enrichment (6-mer frequency, TF over GST control)"
same,binding signal,[3],"1.5 fold enrichment (6-mer frequency, TF over GST control)"
same,binding signal,[4],"1.26 fold enrichment (6-mer frequency, TF over GST control)"
same,binding signal,[5],"1.24 fold enrichment (6-mer frequency, TF over GST control)"
same,binding signal,[6],"1.14 fold enrichment (6-mer frequency, TF over GST control)"
same,binding signal,[7],"1.19 fold enrichment (6-mer frequency, TF over GST control)"
same,binding signal,[8],"1.18 fold enrichment (6-mer frequency, TF over GST control)"
same,binding signal,[9],"1.97 fold enrichment (6-mer frequency, TF over GST control)"
